Source: PubChem BioAssay AID1159580 (chemical genetic matrix, 2015)
Several values for one entry are separate records, joined by “and”; a condition that tells them apart may be missing. Equal values may be shown once. Out of some 5,500 compounds screened, about 2,000 (36%) were called active. Inconclusive results (about 18%) are left out. No stated cut-off is given here; in the data, active means normalized growth mostly below about 0.91 (no sharp cut-off); inconclusive means no clear call, values can overlap the other calls; inactive means mostly above about 0.92. The list shows a part of the results.

Experiment: chemical genetic growth profiling, strain panel (AID 1159580);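 further: tested at 20 µM; growth read once vehicle control cultures reached saturation at 30 °C; 1 = growth at the plate median or of vehicle wells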
Conditions: S. cerevisiae deletion strains, growth OD

Measured: normalized growth

CC(C)c1ccc2c(c1)CCC1C(C)(C(N)=O)CCCC21C (stereo unspecified)
inactive: locus YAL013W, strain DEP1, stronger effect = lower value 0.923 | locus YAL021C, strain ccr4, stronger effect = lower value 1.01 | locus YAL026C, strain drs2, stronger effect = lower value 0.916 | locus YAL030W, strain snc1, stronger effect = lower value 0.966 | locus YBL061C, strain skt5, stronger effect = lower value 0.951 | locus YBR009C, strain hhf1, stronger effect = lower value 0.947 | locus YBR021W, strain FUR4, stronger effect = lower value 1.02 | locus YBR023C, strain chs3, stronger effect = lower value 0.916 | locus YBR171W, strain sec66, stronger effect = lower value 0.952 | locus YBR229C, strain ROT2, stronger effect = lower value 0.983 | locus YBR231C, strain swc5, stronger effect = lower value 0.993 | locus YBR279W, strain paf1, stronger effect = lower value 0.992 | locus YCL011C, strain gbp2, stronger effect = lower value 0.941 | locus YCL016C, strain dcc1, stronger effect = lower value 0.94 | locus YCL029C, strain bik1, stronger effect = lower value 0.969 | locus YCL061C, strain MRC1, stronger effect = lower value 0.953 | locus YCL069W, strain vba3, stronger effect = lower value 0.969 | locus YCR088W, strain abp1, stronger effect = lower value 0.958 | locus YDL005C, strain med2, stronger effect = lower value 0.954 | locus YDL035C, strain GPR1, stronger effect = lower value 0.88 | locus YDL040C, strain nat1, stronger effect = lower value 0.976 | locus YDL101C, strain DUN1, stronger effect = lower value 0.946 | locus YDL134C, strain PPH21, stronger effect = lower value 0.898 | locus YDL185W, strain tfp1, stronger effect = lower value 0.991 | locus YDR001C, strain nth1, stronger effect = lower value 0.948 | locus YDR069C, strain doa4, stronger effect = lower value 0.989 | locus YDR101C, strain arx1, stronger effect = lower value 0.937 | locus YDR159W, strain sac3, stronger effect = lower value 0.895 | locus YDR162C, strain NBP2, stronger effect = lower value 0.872 | locus YDR195W, strain ref2 0.922 | locus YDR297W, strain sur2, stronger effect = lower value 0.968 | locus YDR318W, strain mcm21, stronger effect = lower value 0.931 | locus YDR334W, strain swr1, stronger effect = lower value 0.965 | locus YDR335W, strain msn5, stronger effect = lower value 0.976 | locus YDR388W, stronger effect = lower value 0.972 | locus YDR502C, strain sam2, stronger effect = lower value 0.926 | locus YEL003W, strain gim4, stronger effect = lower value 0.971 | locus YEL037C, strain rad23, stronger effect = lower value 0.973 | locus YEL061C, strain CIN8 (second series), stronger effect = lower value 0.96 | locus YEL061C, strain CIN8, stronger effect = lower value 0.962 | locus YER015W, strain faa2, stronger effect = lower value 0.982 | locus YER016W, strain bim1, stronger effect = lower value 0.967 | locus YER110C, stronger effect = lower value 0.995 | locus YER111C, strain swi4, stronger effect = lower value 0.936 | locus YER155C, strain BEM2 (second series), stronger effect = lower value 0.955 | locus YFR010W, strain ubp6, stronger effect = lower value 0.957 | locus YGL078C, strain dbp3, stronger effect = lower value 0.964 | locus YGL167C, strain pmr1, stronger effect = lower value 0.945 | locus YGL173C, strain kem1, stronger effect = lower value 0.951 | locus YGL227W, strain vid30, stronger effect = lower value 0.965 | locus YGL240W, strain doc1, stronger effect = lower value 0.963 | locus YGL248W, strain PDE1, stronger effect = lower value 0.926 | locus YGL253W, strain hxk2, stronger effect = lower value 0.951 | locus YGR135W, strain pre9, stronger effect = lower value 0.932 | locus YGR252W, strain gcn5, stronger effect = lower value 0.857 | locus YHR013C, strain ard1, stronger effect = lower value 1.09 | locus YHR027C, strain rpn1, stronger effect = lower value 0.979 | locus YHR079C, strain IRE1 (second series), stronger effect = lower value 0.974 | locus YHR094C, strain hxt1, stronger effect = lower value 1 | locus YHR129C, strain ARP1, stronger effect = lower value 0.941 | locus YHR200W, strain rpn10, stronger effect = lower value 0.945 | locus YIL066C, strain RNR3, stronger effect = lower value 0.902 | locus YIL073C, strain SPO22, stronger effect = lower value 0.833 | locus YIL125W, strain kgd1, stronger effect = lower value 0.939 | locus YIR030C, strain dcg1, stronger effect = lower value 0.97 | locus YJL092W, strain hpr5, stronger effect = lower value 0.956 | locus YJL095W, strain BCK1 (second series), stronger effect = lower value 0.966 | locus YJL115W, strain asf1, stronger effect = lower value 0.976 | locus YJL129C, strain trk1, stronger effect = lower value 0.905 | locus YJL134W, strain LCB3, stronger effect = lower value 0.983 | locus YJL154C, strain vps35, stronger effect = lower value 0.961 | locus YJL164C, strain tpk1, stronger effect = lower value 0.941 | locus YJL166W, strain qcr8, stronger effect = lower value 0.965 | locus YJL168C, strain set2, stronger effect = lower value 0.993 | locus YJL187C, strain SWE1 (second series), stronger effect = lower value 0.924 | locus YJL187C, strain SWE1, stronger effect = lower value 0.968 | locus YJR043C, strain POL32, stronger effect = lower value 0.941 | locus YJR066W, strain TOR1, stronger effect = lower value 0.936 | locus YKL068W, stronger effect = lower value 0.965 | locus YKL085W, strain MDH1 (second series), stronger effect = lower value 0.944 | locus YKL085W, strain MDH1, stronger effect = lower value 0.944 | locus YKL160W, strain elf1, stronger effect = lower value 0.952 | locus YKL190W, strain CNB1, stronger effect = lower value 0.969 | locus YKR026C, strain gcn3, stronger effect = lower value 0.969 | locus YKR091W, strain srl3, stronger effect = lower value 0.963 | locus YLL001W, strain dnm1, stronger effect = lower value 0.926 | locus YLL026W, stronger effect = lower value 0.976 | locus YLL041C, strain sdh2, stronger effect = lower value 0.96 | locus YLR027C, strain aat2, stronger effect = lower value 0.979 | locus YLR058C, strain SHM2, stronger effect = lower value 0.949 | locus YLR102C, strain apc9, stronger effect = lower value 0.986 | locus YLR221C, strain rsa3, stronger effect = lower value 0.916 | locus YLR258W, strain gsy2, stronger effect = lower value 0.966 | locus YLR268W, strain sec22, stronger effect = lower value 0.917 | locus YLR320W, strain mms22, stronger effect = lower value 0.911 | locus YLR342W, strain FKS1, stronger effect = lower value 0.946 | locus YLR357W, strain rsc2, stronger effect = lower value 0.952 | locus YLR370C, strain arc18, stronger effect = lower value 0.952 | locus YLR384C, strain iki3, stronger effect = lower value 0.954 | locus YML016C, strain PPZ1, stronger effect = lower value 0.977 | locus YML032C, strain rad52, stronger effect = lower value 0.954 | locus YML120C, strain ndi1, stronger effect = lower value 0.939 | locus YML124C, strain tub3, stronger effect = lower value 0.972 | locus YMR058W, strain fet3, stronger effect = lower value 0.958 | locus YMR078C, strain ctf18, stronger effect = lower value 0.984 | locus YMR125W, strain sto1, stronger effect = lower value 0.954 | locus YMR129W, stronger effect = lower value 0.952 | locus YMR205C, strain PFK2, stronger effect = lower value 0.894 | locus YMR223W, strain ubp8, stronger effect = lower value 0.929 | locus YMR231W, strain pep5, stronger effect = lower value 0.98 | locus YMR263W, strain SAP30, stronger effect = lower value 0.943 | locus YNL067W, strain RPL9B, stronger effect = lower value 0.935 | locus YNL128W, strain TEP1, stronger effect = lower value 0.925 | locus YNL183C, strain NPR1, stronger effect = lower value 0.9 | locus YNL209W, strain ssb2, stronger effect = lower value 0.974 | locus YNL248C, strain rpa49, stronger effect = lower value 0.942 | locus YNL250W, strain rad50, stronger effect = lower value 0.97 | locus YNL271C, strain bni1, stronger effect = lower value 0.951 | locus YNL307C, strain MCK1, stronger effect = lower value 0.942 | locus YNL322C, strain KRE1 (second series), stronger effect = lower value 0.937 | locus YNR049C, strain mso1, stronger effect = lower value 0.969 | locus YOL012C, strain htz1 1.06 | locus YOL147C, strain pex11, stronger effect = lower value 0.965 | locus YOR001W, strain rrp6, stronger effect = lower value 0.973 | locus YOR069W, strain VPS5, stronger effect = lower value 0.966 | locus YOR070C, strain gyp1, stronger effect = lower value 0.955 | locus YOR080W, strain dia2, stronger effect = lower value 0.964 | locus YOR083W, strain WHI5, stronger effect = lower value 0.917 | locus YOR106W, strain vam3, stronger effect = lower value 0.955 | locus YOR136W, strain idh2, stronger effect = lower value 0.962 | locus YOR144C, strain elg1, stronger effect = lower value 0.956 | locus YOR231W, strain MKK1, stronger effect = lower value 0.891 | locus YOR265W, strain rbl2, stronger effect = lower value 0.965 | locus YOR270C, strain vph1, stronger effect = lower value 0.984 | locus YOR290C, strain snf2, stronger effect = lower value 0.902 | locus YOR316C, strain cot1, stronger effect = lower value 0.983 | locus YPL078C, strain atp4, stronger effect = lower value 0.946 | locus YPL106C, strain sse1, stronger effect = lower value 0.93 | locus YPL240C, strain hsp82, stronger effect = lower value 0.966 | locus YPL241C, strain CIN2, stronger effect = lower value 0.98 | locus YPL256C, strain CLN2, stronger effect = lower value 0.838 | locus YPR119W, strain clb2, stronger effect = lower value 0.942 | locus YPR141C, strain kar3, stronger effect = lower value 0.968 | locus YPR163C, strain tif3, stronger effect = lower value 0.966 | locus YPR167C, strain met16, stronger effect = lower value 0.985 | strain wtn01, stronger effect = lower value 0.922
0.815 (active) and 0.881 (inactive): locus YHR030C, strain SLT2, stronger effect = lower value
0.695 (active) and 0.911 (inactive): locus YJL095W, strain BCK1, stronger effect = lower value
active: locus YDL074C, strain BRE1, stronger effect = lower value 0.76 | locus YDL192W, strain arf1, stronger effect = lower value 0.831 | locus YDR137W, strain rgp1, stronger effect = lower value 0.679 | locus YDR392W, strain spt3, stronger effect = lower value 0.627 | locus YER155C, strain BEM2, stronger effect = lower value 0.89 | locus YER167W, strain BCK2, stronger effect = lower value 0.898 | locus YGL086W, strain mad1, stronger effect = lower value 0.894 | locus YGR229C, strain SMI1, stronger effect = lower value 0.654 | locus YHR079C, strain IRE1, stronger effect = lower value 0.848 | locus YHR142W, strain chs7, stronger effect = lower value 0.801 | locus YKL009W, strain mrt4, stronger effect = lower value 0.856 | locus YKR001C, strain vps1, stronger effect = lower value 0.78 | locus YLR039C, strain RIC1, stronger effect = lower value 0.569 | locus YLR113W, strain HOG1, stronger effect = lower value 0.78 | locus YLR262C, strain YPT6 (second series), stronger effect = lower value 0.734 | locus YLR262C, strain YPT6, stronger effect = lower value 0.498 | locus YLR330W, strain CHS5, stronger effect = lower value 0.909 | locus YLR342W, strain FKS1 (second series), stronger effect = lower value 0.645 | locus YLR371W, strain rom2, stronger effect = lower value 0.671 | locus YLR418C, strain cdc73, stronger effect = lower value 0.76 | locus YMR307W, strain GAS1, stronger effect = lower value 0.418 | locus YNL071W, strain lat1, stronger effect = lower value 0.916 | locus YNL233W, strain BNI4, stronger effect = lower value 0.792 | locus YNL298W, strain CLA4, stronger effect = lower value 0.887 | locus YNR052C, strain pop2, stronger effect = lower value 0.847 | locus YOR061W, strain CKA2, stronger effect = lower value 0.885 | locus YOR184W, strain ser1, stronger effect = lower value 0.703 | locus YPL051W, strain arl3, stronger effect = lower value 0.915
